In ChEMBL document CHEMBL3988442, “University of Dundee, Small-Polar-MMV Screening Library” (2021):
The whole screen tested about 48,000 compounds, of which about 13,000 (27%) showed an effect of 50% or more. The list shows a part of the results.

These compounds were tested on Wolbachia pipientis (assay: Anti-Wolbachia Cell-Based Screen). Conditions: 5 µM.
Assay type: functional
Parameters: scale not given: in the data most compounds retested in dose-response had high values
With `Cn1ccnc1C(=O)N1CCC2(CCCN2CC2CC2)CC1.O=C(O)C(F)(F)F` the “Percent Effect” value was 5.734%. With `CC(=O)N1CCCC2(CCN(Cc3ccc(Cl)c(F)c3)C2)C1` (stereo not drawn) the “Percent Effect” value was 9.026%. For `CN(C)C(=O)C1CCCN1CCCNC(=O)c1ccccc1F` (stereo not drawn), the “Percent Effect” value was 12.21%. In the case of `CCn1nc(C)c2ncnc(N(C)C)c21`, the “Percent Effect” value is reported as 100.5%. For `Fc1ccc(C2CN(CCc3ccncc3)CCO2)cc1` (stereo not drawn), the “Percent Effect” value was 89.73%. `Cc1ccc(CN2C[C@H]3C[C@H](C(=O)NCC4CC4)N(C)[C@H]3C2)o1` was tested, and the “Percent Effect” value was 105.7%. `COc1ccc2[nH]cc(C(=O)N3CC[C@H](CO)[C@@H](O)C3)c(=O)c2c1` was tested, and the “Percent Effect” value was 6.79%. With `CC(C)OC(=O)N1CCC(Cc2cccc(C(N)=O)c2)C1` (stereo not drawn) the “Percent Effect” value was 0.346%. With `Cc1cc(-c2ccc(=O)n(C3CCN(S(=O)(=O)N(C)C)CC3)n2)c(C)o1` the “Percent Effect” value was 95.62%. In the case of `Cc1noc(C)c1CN(C)C(=O)c1n[nH]c(N)c1-c1ccccc1`, the “Percent Effect” value is reported as 103.1%. `COc1cc(C)nc(N2CCN(C(=O)CCc3cscn3)CC2)n1` was tested, and the “Percent Effect” value was -12.29%. In the case of `Cc1ccc(C(=O)N2CC[C@H]3[C@H]2CCN3CC2CCOCC2)cc1F.O=C(O)C(F)(F)F`, the “Percent Effect” value is reported as 1.153%. `CCCS(=O)(=O)c1ncc(CN2CCC(C)CC2)n1CC1CCCO1` (stereo not drawn) was tested, and the “Percent Effect” value was -5.004%. `Cc1nc(CN2CCOC(CN(C)c3cccnn3)C2)cs1` (stereo not drawn) was tested, and the “Percent Effect” value was 1.717%. With `CC(Cc1ccco1)NS(=O)(=O)N1CCCCCC1` (stereo not drawn) the “Percent Effect” value was -8.82%. In the case of `Cc1cc(N2CC[C@H](O)C2)n2nc(C)c(C)c2n1`, the “Percent Effect” value is reported as -7.079%. With `Cc1cccc(N2CCC(N3CCCC4(CN(C)C(=O)O4)C3)CC2)c1C` (stereo not drawn) the “Percent Effect” value was 11.85%. In the case of `CCCc1cc(NCc2ccc(CO)cc2)n2nccc2n1`, the “Percent Effect” value is reported as -5.904%. For `Cc1ccc(C(=O)Nc2nnc(CC(C)C)s2)c(-n2cnnn2)c1C`, the “Percent Effect” value was 125.4%. `Cc1nsc(NC(=O)NC2(CN3CCCCC3)CCCCC2)n1` was tested, and the “Percent Effect” value was 1.448%. For `Cc1nccn1-c1cccc(C2CCCN(C3CCCC3)C2)n1` (stereo not drawn), the “Percent Effect” value was 98.22%. `OCCN1CCN(Cc2coc(-c3ccc(Cl)cc3)n2)CC1` was tested, and the “Percent Effect” value was 12.92%. In the case of `COCCC(=O)N1CCN(CC2CC2)c2nc(C)ccc2C1.O=C(O)C(F)(F)F`, the “Percent Effect” value is reported as -15.14%. For `COC(=O)c1ccc(CN(C(C)C)C(C)C)o1.Cl`, the “Percent Effect” value was -10.72%. With `Cc1nc(C(=O)NCCS(=O)(=O)N2CCCC2)cs1` the “Percent Effect” value was 99.98%. In the case of `Cc1ccc(CN2CCc3ncc(CNC(=O)C4CCC4)n3CC2)o1.O=C(O)C(F)(F)F`, the “Percent Effect” value is reported as 89.47%. With `CC1(C)CN=C(N2CCN(CC3CCCO3)CC2)S1` (stereo not drawn) the “Percent Effect” value was 67.12%. For `Cc1cccnc1[C@H](C)NC(=O)Cc1cc2c(cc1Cl)OCCO2`, the “Percent Effect” value was 3.322%. `CCOc1ccc(CN2C(=O)CC3(CCCC3)C2=O)nc1` was tested, and the “Percent Effect” value was -27.44%. In the case of `COCCNC(=O)c1cc2c(s1)CCN2S(C)(=O)=O`, the “Percent Effect” value is reported as 90.75%. `Cc1occc(=O)c1OCc1noc(C(=O)NCC(C)C)n1` was tested, and the “Percent Effect” value was 118%. In the case of `Nc1cc2c(nn1)CCN(C(=O)c1csc(-c3ccccc3)n1)C2`, the “Percent Effect” value is reported as 1.599%. In the case of `CC(=O)N1CCCC(C(=O)N2Cc3nc(C)n(C)c(=O)c3C2)C1` (stereo not drawn), the “Percent Effect” value is reported as 7.499%. For `COc1ccc2cccc(CC(=O)NCc3n[nH]c(=O)[nH]3)c2c1`, the “Percent Effect” value was 5.869%. With `Cc1ccc(C(=O)NCCCN(C)S(C)(=O)=O)c(=O)[nH]1` the “Percent Effect” value was -1.59%. With `COc1ccccc1C(N)CC(C)C` (stereo not drawn) the “Percent Effect” value was -3.152%. `CN1CCN(Cc2ccccc2CNC(=O)c2ccc(Br)cc2F)CC1` was tested, and the “Percent Effect” value was 7.367%. `CCc1ccc(CN(C)Cc2cnc(S(=O)(=O)CC)n2CCOC)cc1` was tested, and the “Percent Effect” value was -8.303%. In the case of `C/C=C(\C)CN1CCCn2nc(CNC(=O)C3CCC3)cc2C1`, the “Percent Effect” value is reported as 8.995%. With `CC(NC(=O)N(C)Cc1cccc(OC(F)F)c1)c1nncn1C` (stereo not drawn) the “Percent Effect” value was -22.06%. In the case of `CNC(=O)Cn1nnc(-c2cc3ccccc3o2)n1`, the “Percent Effect” value is reported as -5.513%. For `CN1C(=O)C2(CCN(CC3CCC3)C2)c2ccccc21.O=C(O)C(F)(F)F` (stereo not drawn), the “Percent Effect” value was 10.05%. For `O=C(O)c1cccc(C2CCCN(S(=O)(=O)C3CC3)C2)c1` (stereo not drawn), the “Percent Effect” value was 5.769%. For `Cl.Cn1ccnc1N1CCN(C(=O)Cc2ccccc2)CC1`, the “Percent Effect” value was 103.6%. With `Cc1cc(CN2CCCn3nc(CCC(=O)O)cc3C2)ccc1F` the “Percent Effect” value was -13.15%. `Cc1cnc(NCC(C)(C)N2CCCCC2)nc1` was tested, and the “Percent Effect” value was 1.17%. In the case of `Cc1ccc(CCNc2nc(-c3ccncc3)nc3c2CCNCC3)o1`, the “Percent Effect” value is reported as -0.1721%. `CCCOc1ccccc1C(N)CC(C)C` (stereo not drawn) was tested, and the “Percent Effect” value was -0.2003%.
